Source: PubChem BioAssay (National Center for Advancing Translational Sciences (NCATS))
NPC1 promoter act: qHTS Assay for NPC1 Promoter Activators. Potency, µM (highest dose often 9.22 µM), for the others: at the top dose activation, hits mostly activators. 2.4% of 320,000 active. Huh7 NPC1 promoter luciferase reporter, 24 h; note: % of control where 0% means no effect; nearly all actives have a fitted effect of over 60% in size
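Huh7 cells stably carrying NPC1 promoter–luciferase, plated in Opti-MEM with 10% FBS for 2 h, were exposed to compound in DMSO for 24 h at 37 °C; luciferase reagent was added for 10 min and luminescence read.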
ELG1 genotox: qHTS screen for small molecules that induce genotoxicity in human embryonic kidney (HEK293T) cells expressing luciferase-tagged ELG1. HEK293T ELG1-luciferase reporter, luminescence, 16 h. Potency, µM (titrated, usually from 46 µM), without a hit: top-dose activity change, positive = activation, most hits filed as activators. 1.3% of 330,000 active; note: % of control where 0% means no effect; nearly all actives have a fitted effect of over 60% in size
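Genotoxic stress is detected as increased luminescence from luciferase-tagged ELG1 in HEK293T cells, measured with ONE-Glo after a 16 hr treatment at 37 °C.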
Rab9 promoter act: qHTS Assay for Rab9 Promoter Activators. Huh7 Rab9 promoter-luciferase reporter, luminescence, 24 h. Potency, µM (doses to about 9.22 µM), for inactives: at the top dose activation, negative = inhibition, usual class: activators. 2.8% of 320,000 active; note: % of control where 0% means no effect; nearly all actives have a fitted effect of over 60% in size
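Promoter activation is measured as luciferase luminescence in Huh7 cells stably transfected with a Rab9 promoter–luciferase construct, following 24 h compound exposure at 37 °C and 10 min reagent incubation at ambient temperature.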
p53 reactivation: qHTS assay for re-activators of p53 using a Luc reporter | H1299 p53-A138V BP100-luciferase reporter, luminescence, 24 h | Potency, µM (highest dose often 92.2 µM), inactives show top-dose activity change, positive = activation, actives largely listed as activators | 0.063% of 320,000 active | AID 504706, 2011; note: % of control where 0% means no effect; nearly all actives have a fitted effect of over 45% in size
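H1299 (p53-null), stable ts p53-A138V + BP100-Luc; 1000 cells/well, Opti-MEM/10% FBS; cpd 4 pt, 1:5; 24 h, 37 deg C, 5% CO2; detection reagent 10 min RT; luminescence.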
SMN2 splice up: qHTS Assay for Enhancers of SMN2 Splice Variant Expression; Potency, µM (top dose mostly 46.1 µM), without a hit: top-dose activity change, positive = activation, actives largely listed as activators; 2.8% of 210,000 active; HEK293 SMN2-luciferase splicing reporter, luminescence, 30-36 h; note: % of control where 0% means no effect; nearly all actives have a fitted effect of over 55% in size
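HEK293 cells carry an SMN2 […]–luciferase reporter in which exon 7 inclusion puts luciferase in frame. Cells were plated 10-12 h before compound addition, then incubated 30-36 h at 37C. ONE-Glo luminescence was read; sodium butyrate at 4.5 mM final served as control.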
FLuc modulator: qHTS profiling assay for firefly luciferase inhibitor/activator using purifed enzyme and Km concentrations of substrates (counterscreen for miR-21 project). Luciferin 4-monooxygenase (Photinus pyralis), P08659. purified FLuc, Km substrates, luminescence inhibition. Potency, µM (top dose mostly 57.5 µM), for inactives: top-dose activity change, negative = inhibition, actives largely listed as inhibitors. 6.9% of 360,000 active;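 note: plate controls were vehicle for no effect and reference inhibitor for full effect; nearly all actives have a fitted effect of over 55% in size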
Target sequence (P08659 whole entry, looked up): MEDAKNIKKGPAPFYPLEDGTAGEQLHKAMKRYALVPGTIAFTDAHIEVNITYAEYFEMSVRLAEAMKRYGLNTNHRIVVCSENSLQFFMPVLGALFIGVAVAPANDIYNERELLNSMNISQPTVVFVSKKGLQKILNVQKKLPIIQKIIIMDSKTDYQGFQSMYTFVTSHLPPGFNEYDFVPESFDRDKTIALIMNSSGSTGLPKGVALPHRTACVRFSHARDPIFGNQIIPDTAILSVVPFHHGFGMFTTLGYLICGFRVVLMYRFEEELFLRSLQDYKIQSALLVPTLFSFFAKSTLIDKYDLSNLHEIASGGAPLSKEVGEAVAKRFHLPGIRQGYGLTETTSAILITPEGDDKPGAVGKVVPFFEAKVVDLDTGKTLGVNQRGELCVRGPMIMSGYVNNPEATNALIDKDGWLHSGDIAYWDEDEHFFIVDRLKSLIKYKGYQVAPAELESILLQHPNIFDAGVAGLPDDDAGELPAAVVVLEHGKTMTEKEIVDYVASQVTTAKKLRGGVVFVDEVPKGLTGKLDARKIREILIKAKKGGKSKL
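Purified P. pyralis luciferase, 10 nM final, with Km-level 10 uM D-luciferin and 10 uM ATP in 50 mM Tris acetate pH 7.5, 10 mM Mg acetate, 0.01% Tween-20, 0.05% BSA; 6-point qHTS titration about 60 µM downward; luminescence read.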
Starred values were filed as active, the others as inactive; ? = inconclusive; nt = no result shown; [ ] = remark or other dose. Rows were chosen to be rich in hits. Some 7.4% of all compounds tested hit in one or more screens of this group. Calls come from the whole dose curve; as a rule, active = well fitted curve in the direction sought with a large enough effect; inconclusive = small, poorly fitted or top-dose-only effect, or another doubt; inactive = no such curve, though single readings can be large; an effect the other way counts as inactive or inconclusive. Potency is the fitted concentration of half-maximal effect.

SMILES	NPC1 promoter act	ELG1 genotox	Rab9 promoter act	p53 reactivation	SMN2 splice up	FLuc modulator
COCC(=O)O	nt	nt	nt	nt	-17.9%	nt
CC(=O)c1ccc(COC(=O)c2cc3ccccc3oc2=O)cc1	-2.2%	17.1%	6.0%	17.2%	nt	16.9µM*
CCCNc1ccc(-c2nc(-c3ccccn3)no2)cc1[N+](=O)[O-]	nt	nt	nt	nt	nt	-0.6%
COc1ccc(OCC(=O)Nc2nccs2)cc1	0.562µM*	?	0.447µM*	-5.7%	nt	3.01µM*
COn1c(-c2ccc(Cl)cc2)nc2ccc(Cl)cc21	29.8%	9.7%	?	?	12.6%	9.53µM*
COc1ccc(/C=C2\CCC/C(=C\C=N\N(C)C)C2=O)cc1	6.1%	4.8%	19.4%	?	-19.4%	10.7µM*
CCCOc1ccc(C(=O)CCC(=O)OCC(=O)N2CC(=O)Nc3ccccc32)cc1	-2.4%	-0.6%	-6.6%	6.4%	-1.8%	16.9µM*
O=C(Nc1ccc(O)cc1)c1cccc(Oc2ccc([N+](=O)[O-])cc2)c1	-6.0%	-8.7%	-2.1%	-4.5%	nt	-3.2%
CCOc1ccc(Nc2ncnc3c2c(-c2ccccc2)cn3-c2cccc(C)c2)cc1	nt	nt	nt	nt	nt	-5.5%
Fc1ccccc1COc1ccc(-c2nnn(Cc3ccccc3F)n2)cc1	4.1%	-1.8%	0.1%	8.6%	-10.8%	-16.5%
COc1ccc2oc(C(=O)Nc3nc4ccc(S(C)(=O)=O)cc4s3)c(C)c2c1	0.8%	-8.0%	-2.5%	7.4%	nt	?
O=C(c1cn(-c2ccccc2)nc1-c1ccccc1)N1CCN(c2ccccn2)CC1	-1.4%	-9.2%	-4.7%	3.8%	6.6%	10.7µM*
Cc1nn2cc(-c3ccccc3)nc2s1	0.355µM*	?	1µM*	10.6%	10µM*	4.26µM*
CCC(=O)C1CCCN(C(=O)c2ccc3nc(-c4cccc(OC)c4)oc3c2)C1 (stereo not given)	1.41µM*	?	1.58µM*	-1.9%	nt	8.49µM*
Cc1ccc2c(c1)CCCN2C(=O)c1ccc2c(c1)OCO2	-2.3%	-2.2%	3.2%	5.5%	-7.4%	-1.5%
COc1cc(NC(=O)c2cnc3c(-c4ccc(F)cc4)c(C)nn3c2C)cc(OC)c1	nt	nt	nt	nt	nt	-12.6%
CCOC(=O)c1sc(NC(=O)c2ccco2)nc1-c1ccccc1	0.3%	-9.6%	-6.4%	10.1%	1.4%	-0.3%
Cc1ccn2c(C(=O)N/N=C/c3ccc(CNC(=O)C(=O)Nc4ccc(C)c(C)c4)o3)c(C)nc2c1	1.1%	-0.1%	-0.6%	16.7%	28.1%	6.75µM*
O=C(Nc1ccc(C(=O)N2CCN(c3ccc(Cl)cc3)CC2)cc1)c1nsc2ccccc12	nt	nt	nt	nt	nt	1.07µM*
Cn1c(/C(C#N)=C/Nc2ccccn2)nc2ccccc21	13.4%	2.3%	23.0%	1.3%	nt	?
CCNC(=S)NNC(=O)c1cc(-c2cccnc2)nc2ccccc12	-3.0%	3.2%	2.6%	-1.5%	13.1%	9.53µM*
Cc1cccc(C)c1OCC(=O)NCc1nnc(SCC(=O)NC2CCCCC2C)n1C (stereo not given)	-1.3%	1.9%	1.2%	-4.9%	22.4µM*	10.5%
Cc1ccc(NC(=O)c2ccc3c(O)c(S(=O)(=O)c4ccccc4)c(=O)[nH]c3c2)cc1Cl	nt	nt	nt	nt	nt	10.7µM*
CCOc1ccc(NC(=O)CN(c2ccc(CC)cc2)S(=O)(=O)c2c(C)noc2C)cc1	nt	nt	nt	nt	nt	-1.5%
CC(C)(C)C(=O)/C(C#N)=C/c1cccs1	-1.3%	-0.2%	-4.9%	-2.6%	nt	-3.6%
SMILES	NPC1 promoter act	ELG1 genotox	Rab9 promoter act	p53 reactivation	SMN2 splice up	FLuc modulator
Cc1ccccc1CCNC(=O)C1CCN(S(=O)(=O)c2ccc3c(ccn3C)c2)CC1	nt	nt	nt	nt	nt	1.6%
Cc1cccc(NC(=O)c2cc3ccccc3oc2=O)c1	1.12µM*	2.06µM*	1.41µM*	nt	nt	0.601µM*
COc1cc(C)ccc1OCc1cc(C(=O)N(Cc2c(C)nn(C)c2C)C2CC2)no1	?	13.6%	?	?	nt	12µM*
CCCC1N=C2c3ccccc3N=C(SCC(=O)NCCc3ccc(Cl)cc3)N2C1=O (stereo not given)	nt	nt	nt	nt	nt	4.5%
COc1cc(/C=C2/C(=O)NN(c3ccc(F)cc3)C2=O)cc(Cl)c1O	-1.5%	-0.4%	-0.5%	0.4%	nt	21.3µM*
Clc1ccc2oc(-c3cccnc3)nc2c1	?	8.6%	?	14.3%	-2.3%	15.1µM*
COCC(C)n1c(C)cc(C(=O)CSc2nnnn2-c2ccc(O)cc2)c1C (stereo not given)	5.6%	2.7%	10.0%	0.4%	0.5%	21.3µM*
Cc1ccccc1-c1cc(-c2ccccc2O)n[nH]1	28.1%	?	3.16µM*	?	25.1µM*	?
O=C1OC(c2ccc3c(c2)OCO3)=N/C1=C\c1ccc(C(=O)O)cc1	0.3%	0.1%	-3.2%	13.8%	nt	0.135µM*
O=C(Nc1nsc(-c2ccccc2)n1)c1cccs1	1.58µM*	0.581µM*	1.12µM*	?	3.16µM*	4.26µM*
CCN(CC)C(=O)CCCSc1nnc(Nc2ccccc2F)s1	?	17.2%	1.78µM*	16.5%	nt	16.9µM*
CCOC(=O)c1c(C)oc2ccc(N(C(=O)Oc3ccccc3)S(=O)(=O)c3ccccc3)cc12	nt	nt	nt	nt	-6.5%	-0.6%
CCCCN1CC(=O)N2[C@H]3c4cc(C)ccc4OC[C@@H]3[C@H](C(=O)OCC)[C@]2(C)C1=O	1.4%	1.4%	-2.1%	-7.5%	nt	4.2%
O=C(NCC(c1ccc2c(c1)OCO2)N1CCOCC1)C(=O)Nc1ccccc1 (stereo not given)	nt	nt	nt	nt	nt	-1.1%
COc1ccc(/C=C/C(=O)c2cc3c(cc2N)OCO3)cc1	?	?	?	24.8%	?	2.13µM*
CCCCOc1ccc(CNC(=O)c2ccc(NC(=O)N3CCSc4ncccc43)cc2)cc1	nt	nt	nt	nt	nt	1.8%
O/N=C(/CCc1ccccc1)c1ccc2c(c1)OCCO2	3.98µM*	20.6µM*	2.82µM*	?	15.8µM*	13.5µM*
COc1ccc(/C=C/C(=O)Nc2ccccc2C(=O)O)cc1	0.447µM*	?	3.16µM*	-8.2%	3.98µM*	0.426µM*
Cc1ccn2c(C(=O)N/N=C/c3ccc(Cl)cc3)c(C)nc2c1	-1.5%	4.1%	-4.2%	-1.6%	nt	-4.4%
O=C(N/N=C/c1ccccn1)c1ccc(Cl)cc1	?	18.3µM*	3.16µM*	?	nt	8.49µM*
O=C1/C(=C\c2cccnc2)CCc2ccccc21	-7.1%	11.8%	4.2%	?	nt	6.01µM*
CC(C)c1ccc(N2C(=O)CC(Sc3ncccn3)C2=O)cc1 (stereo not given)	2.1%	0.9%	0.2%	nt	nt	0.3%
COc1ccc(CC(=O)OCC(=O)N2CCc3ccccc32)cc1OC	-0.7%	-1.1%	-3.3%	15.4%	nt	?
